From PubChem BioAssay come the findings set out here.

The test system of test [1] is Wnt5a (protein binding on small-molecule microarray). As to the kind of experiment: small molecules binding Wnt5a protein – biophysical, small-molecule microarray, 635/667 nm fluorescence, primary screen (AID 1142).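 Note: fluorescence read at 667 nm with signal to noise per printed feature.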 To be noted: 635 nm fluorescence, higher = more signal.
The nature of test [2]: ATP-based viability of Huh7 replicon cells – cell-based, CellTiter-Glo luminescence, basal, 48 h, cytotoxicity control for HCV replication inhibitor project, primary screen (AID 1143).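 Note: Huh7 hepatoma cells carrying a hepatitis C replication reporter with no stimulus; test concentration not given here.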 To be noted: higher = more signal, called active from +8 up or from −8 down. On the technique in general: In antiviral work, replicon cells carry a viral genome segment that copies itself.
Test [3] is described as follows: Pseudomonas biofilm growth suppression – PAO1 strain, BacTiter-Glo luminescence, LB-PBS, primary screen (AID 1144). To be noted: P. aeruginosa PAO1 biofilm, 12 h, higher = more signal.
Test [4] can be described thus: basal CRE-LacZ reporter activity in PC12 – cell-based, unstimulated, primary screen (AID 1145). The following applies: no forskolin, luminescence, 4.5 h, higher = more signal, called active from +8 up or from −8 down.
Test [5] is described as follows: forskolin-driven CRE-LacZ activity in PC12 – cell-based, CRE-LacZ reporter, forskolin-stimulated, primary screen (AID 1146).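 Note: PC12 cells with 6xCRE LacZ reporter stimulated by forskolin 10 µM; beta-galactosidase reporter signal reflecting CREB driven transcription.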 The following applies: luminescence, 4.5 h, higher = more signal, called active from +8 up or from −8 down.
Test [6] concerns the target Streptavidin (Streptomyces avidinii) (UniProt P22629). Kind of test: compounds binding control protein streptavidin – biophysical, small-molecule microarray, 635/667 nm fluorescence, artefact control for SMM compound annotation, primary screen (AID 1147).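 Note: signal reflects streptavidin binding to arrayed compounds as a control protein.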 The following applies: higher = more signal.
Test [7] can be described thus: probe aInhba binding on compound microarray – biochemical, small-molecule microarray, 635/667 nm fluorescence, primary screen (AID 1148).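 Note: score merges 667nm spot fluorescence with signal-to-noise for antibody binding to printed compounds.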 To be noted: higher = more signal.
The target in test [8] is Torsin-1A (Homo sapiens) (UniProt O14656). As to the kind of experiment: TOR1A wild-type binding on microarray – cell lysate, small-molecule microarray, lysate, 635/667 nm, primary screen (AID 1149). The following applies: COS7 hTOR1A-WT lysate, 635 nm fluorescence, higher = more signal.
Sequence of Torsin-1A (Homo sapiens) (O14656 whole entry, looked up): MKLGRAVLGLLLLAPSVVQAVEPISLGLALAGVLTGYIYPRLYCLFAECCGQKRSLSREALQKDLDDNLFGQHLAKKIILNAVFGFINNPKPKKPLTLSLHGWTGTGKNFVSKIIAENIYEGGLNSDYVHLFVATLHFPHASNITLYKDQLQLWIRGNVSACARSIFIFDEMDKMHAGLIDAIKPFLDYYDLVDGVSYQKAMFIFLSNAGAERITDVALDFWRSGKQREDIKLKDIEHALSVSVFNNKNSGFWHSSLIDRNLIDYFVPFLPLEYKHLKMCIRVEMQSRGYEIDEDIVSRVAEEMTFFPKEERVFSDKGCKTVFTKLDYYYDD
Test [9] shares this target. As to the kind of experiment: torsin A mutant lysate binding on microarrays – cell lysate, small-molecule microarray, COS7 lysate, 635/667 nm fluorescence, primary screen (AID 1150).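 Note: score pools 667 nm emission and signal to noise measuring lysate protein binding.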 To be noted: COS7 hTOR1A mutant lysate, 635 nm fluorescence, higher = more signal.
Test [10] relates to Sonic hedgehog protein (Shh). As to the kind of experiment: Sonic hedgehog microarray binding compounds – biochemical, small-molecule microarray, 635/667 nm fluorescence, primary screen (AID 1151).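 Note: Shh protein binding to compounds spotted on small-molecule microarray slides; score combines spot fluorescence intensity with signal-to-noise across triplicate slides.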 The following applies: 635 nm fluorescence, higher = more signal.

SMILES strings stand for the structures. The source made the active and inactive calls. Unless noted, the rule behind the calls is not given here.

Sequence of Streptavidin (Streptomyces avidinii) (P22629 whole entry, looked up): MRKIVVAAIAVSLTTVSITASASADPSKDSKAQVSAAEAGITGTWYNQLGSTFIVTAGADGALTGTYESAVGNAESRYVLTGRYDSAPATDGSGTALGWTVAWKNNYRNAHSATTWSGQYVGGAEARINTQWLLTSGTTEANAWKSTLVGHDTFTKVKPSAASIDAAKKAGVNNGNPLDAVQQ

As for `C=CCNC(=O)[C@@H]1[C@H]2C(=O)O[C@H](c3ccccc3)[C@H](c3ccccc3)N2[C@H](c2ccccc2OCCO)[C@@]12C(=O)Nc1ccc(C#CCCO)cc12`, the composite z-score in [1] was 0.27; in [6] it was -0.158; in test [7] it was 0.0111; in [8], 0.188; in test [9], 0.527; in [10] it was 2.03. For the same molecule, the z-score in test [2] is -3.75 (inactive); in [3] it was -1.2 (inactive); in test [4], -1.7 (inactive); in [5] it was -1.17 (inactive).

As to `COc1cc(C(O)C2C=CC3C(=O)N(C)C(=O)C3N2Nc2ccccc2)cc(OC)c1OC` (stereo not given), the composite z-score is 0.238 in [1]; 1.06 in [6]; 0.813 in test [7]; 0.892 in test [8]; 1.17 in [9]; -0.153 in test [10]. The z-score in test [2] is 0.338 (inactive); in test [3] it was -0.426 (inactive); in test [4], 0.246 (inactive); in test [5], -0.944 (inactive).

With `COc1ccccc1CN1C(=O)c2ccccc2[C@](Cc2ccccc2I)(C(=O)O)[C@@H]1c1ccc(CO)cc1`, the composite z-score in [1] worked out at 0.638; in test [6], 1.09; in test [7], 0.0753; in [8], 0.399; in test [9] it was 1.54; in test [10] it was 1.61. The z-score in test [2] was -1.03 (inactive); in [3], 0.776 (inactive); in [4] it was 0.145 (inactive); in test [5], -0.677 (inactive).

Turning to `CC(C)(C)OC(=O)CC[C@@]1(C(=O)NCC(O)CO)N=C(c2ccc(OCCCO)cc2)O[C@@H]1c1ccccc1CN=[N+]=[N-]` (stereo not given in full), the composite z-score is 0.167 in [1]; 1.14 in test [6]; -0.0021 in test [7]; 1.48 in [8]; 0.654 in test [9]; -0.157 in test [10]. The z-score in test [2] is 0.0366 (inactive); in test [3] it was -0.719 (inactive); in test [4], 1.98 (inactive); in test [5], -0.424 (inactive).

Regarding `O=C1C2C=CC(C(O)c3ccco3)N(Nc3ccccc3F)C2C(=O)N1c1ccccc1` (stereo not given), the composite z-score is 0.0072 in [1]; 0.99 in test [6]; 0.0275 in test [7]; -0.615 in [8]; -0.0102 in test [9]; 0.155 in [10]. Further, the z-score in test [2] was 0.761 (inactive); in test [3], -0.853 (inactive); in test [4], -0.136 (inactive); in [5] it was 0.942 (inactive).

`CC1CC/C=C\[C@H]2OC34C=CCN(Cc5ccccc5)C(=O)[C@H]3N(C(CO)C(C)C)C(=O)[C@@H]4C2C(=O)O1` (stereo not given in full): the composite z-score was -0.0818 in test [1]; -0.854 in test [6]; -0.0695 in [7]; 0.505 in test [8]; -0.741 in test [9]; -0.0532 in test [10]. The z-score in test [2] is -0.0399 (inactive); in test [3], 1.09 (inactive); in test [4], 2.1 (inactive); in [5], 1.43 (inactive).

As to `CCCCCCCCCCC(O)C1C=CC2C(=O)N(c3ccccc3)C(=O)C2N1Nc1ccc(C#N)cc1` (stereo not given), the composite z-score was 0.525 in test [1]; 1.66 in test [6]; 0.215 in test [7]; 0.225 in test [8]; 0.646 in test [9]; 0.314 in [10]. Besides, the z-score in [2] is -3.71 (inactive); in [3], -0.209 (inactive); in test [4], -0.519 (inactive); in [5], 0.407 (inactive).

For `OCCCC1=CC(c2ccc(CN3CCCC3)cc2)N(Cc2cc3c(cc2Br)OCO3)CC1` (stereo not given), the composite z-score in [1] was 0.268; in [6] it was 0.0246; in test [7] it was -0.152; in test [8] it was 0.763; in [9] it was 0.585; in test [10], 1.04. For the same molecule, the z-score is -1.1 (inactive) in [2], -0.808 (inactive) in test [3], -0.932 (inactive) in test [4] and 0.821 (inactive) in test [5].

On to `CCOC(=O)C=Cc1cccc(C)c1O`, for which the composite z-score was -0.0909 in [1]; -0.259 in [6]; -0.0375 in test [7]; 0.299 in test [8]; 0.777 in [9]; 0.219 in test [10]. Moreover, the z-score is -4.73 (inactive) in test [2], -1.02 (inactive) in test [3], 0.472 (inactive) in test [4] and -0.631 (inactive) in test [5].

With `NC(=O)NCC#Cc1ccc2c(c1)[C@]1(C(=O)N2)[C@H](c2ccccc2OCCO)N2[C@H](c3ccccc3)[C@H](c3ccccc3)OC(=O)[C@H]2[C@@H]1C(=O)NC[C@H](O)c1ccccc1`, the composite z-score in [1] was -0.287; in [6], 0.83; in [7], -0.101; in test [8], 0.142; in test [9] it was -0.487; in test [10] it was -0.174. For the same molecule, the z-score is -2.62 (inactive) in test [2], 0.129 (inactive) in test [3], 0.0384 (inactive) in test [4] and -0.278 (inactive) in test [5].

For `CCOC(=O)C[C@H]1[C@H](OC(=O)c2cc3ccccc3oc2=O)[C@@H](NC(=O)c2ccccc2)c2cc(OCCCO)ccc2N1C(=O)c1ccccc1`, the composite z-score in test [1] is 0.315; in [6], 0.289; in test [7], -0.113; in [8], 0.575; in test [9], 0.347; in test [10], 0.696. In addition, the z-score in [2] was -2.83 (inactive); in [3] it was 0.311 (inactive); in test [4], 3.75 (inactive); in test [5], -0.0599 (inactive).

As for `Cc1ccc(S[C@]2(C(=O)NCc3ccccc3)CC(=O)N(C3CCCCC3)[C@@H]2c2ccc(CO)cc2I)cc1`, the composite z-score is 0.301 in test [1]; 1.5 in test [6]; -0.0221 in test [7]; 0.0358 in test [8]; 0.944 in [9]; 0.259 in test [10]. Moreover, the z-score is -4.53 (inactive) in [2], -0.183 (inactive) in test [3], 0.389 (inactive) in test [4] and 1.01 (inactive) in test [5].

As to `COC(=O)[C@@H]1N=C(c2ccc(OCCCO)cc2)O[C@@H]1C`, the composite z-score in test [1] is 0.186; in test [6] it was -0.69; in [7], 0.0225; in test [8], 0.0429; in test [9], -0.425; in test [10], 0.369. The z-score in test [2] was 0.0511 (inactive); in [3], -0.123 (inactive); in test [4], -0.31 (inactive); in test [5], 0.421 (inactive).

On to `CCCCN1CC=CC23O[C@@H]4/C=C\CCC(C)OC(=O)C4[C@H]2C(=O)N(CCCO)[C@@H]3C1=O` (stereo not given in full), for which the composite z-score was -0.636 in [1]; -0.774 in test [6]; -0.247 in test [7]; -1.54 in test [8]; -1.15 in [9]; -0.36 in [10]. The z-score was -0.183 (inactive) in test [2], 1.21 (inactive) in test [3], 0.0605 (inactive) in test [4] and 0.0507 (inactive) in test [5].

For `COc1ccc([Si](C)(C)[C@H]2[C@H](CC(=O)N3CCC[C@H]3CO)O[C@@]3(C(=O)N(Cc4ccc(N5CCOC5=O)cc4)c4ccccc43)[C@@H]2C)cc1`, the composite z-score in test [1] is 0.434; in test [6] it was -0.0564; in [7], 0.235; in [8] it was 0.702; in test [9] it was 0.64; in test [10], 2.05. Besides, the z-score in test [2] is -2.09 (inactive); in test [3] it was 0.11 (inactive); in [4], 0.702 (inactive); in test [5] it was -0.101 (inactive).
